Most compounds without a hit are left out; they make up all but 4.7% or so of the library.
MPTP inh: inhibitors of mitochondrial permeability transition pore. AID 602449. 360,000 tested, 1.4% active. inhibition, % at 10 µM. isolated mouse mitochondria, Ca2+ swelling absorbance, 30 min;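 active = inhibition of 50% or more, scaled per plate between neutral and stimulator controls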;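 also: 0% = DMSO wells given calcium and 100% = 1 mM EGTA wells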
ADAM17 inh: ADAM17 inhibition, QFRET primary screen; recombinant ADAM17, EDANS/DABCYL FRET peptide cleavage; 370,000 tested, 0.83% active; P78536; inhibition, % at 6.95 µM;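 active = inhibition above the mean of compounds lying between control limits plus 3 SD, set per campaign, cut at about 8.5% in these data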;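 also: 0% = DMSO-only wells as the low control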
rCAG binder: binds r(CAG) RNA repeats; 370,000 tested, 1.3% active; inhibition, % at 3 µM; r(CAG) RNA repeat, TO-PRO-1 dye displacement fluorescence;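 active = inhibition above the plate cutoff, the mean of all test compounds on that plate plus 3 SD, cut at about 35% in these data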;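 also: 0% = DMSO alone and 100% = 100 µM mitoxantrone as full dye displacement; higher means more dye released from RNA so lower well fluorescence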
DSG3 Ab inh: human desmoglein-3 autoantibody binding inhibition; DSG3-coupled beads, scFv-anti-DSG3-GFP binding, flow cytometry; stronger effect = lower value; binding (percent of control), % at 10 µM; 310,000 tested, 0.48% active;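 active = binding more than 3 SD below its plate's average and above zero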;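 also: hits lower antibody fragment binding to DSG3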
ADAM10 inh: inhibitors of human ADAM10; O14672; recombinant ADAM10, EDANS/DABCYL FRET peptide cleavage, 3 h; inhibition, % at 7 µM; 370,000 tested, 0.62% active;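 active = inhibition above a per-campaign cutoff equal to the mean of compounds falling between control-based bounds plus 3 SD, cut at about 20% in these data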;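 also: 0% = DMSO wells while the 100% control is not disclosed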
Target sequence (O14672 214-748 limits assumed): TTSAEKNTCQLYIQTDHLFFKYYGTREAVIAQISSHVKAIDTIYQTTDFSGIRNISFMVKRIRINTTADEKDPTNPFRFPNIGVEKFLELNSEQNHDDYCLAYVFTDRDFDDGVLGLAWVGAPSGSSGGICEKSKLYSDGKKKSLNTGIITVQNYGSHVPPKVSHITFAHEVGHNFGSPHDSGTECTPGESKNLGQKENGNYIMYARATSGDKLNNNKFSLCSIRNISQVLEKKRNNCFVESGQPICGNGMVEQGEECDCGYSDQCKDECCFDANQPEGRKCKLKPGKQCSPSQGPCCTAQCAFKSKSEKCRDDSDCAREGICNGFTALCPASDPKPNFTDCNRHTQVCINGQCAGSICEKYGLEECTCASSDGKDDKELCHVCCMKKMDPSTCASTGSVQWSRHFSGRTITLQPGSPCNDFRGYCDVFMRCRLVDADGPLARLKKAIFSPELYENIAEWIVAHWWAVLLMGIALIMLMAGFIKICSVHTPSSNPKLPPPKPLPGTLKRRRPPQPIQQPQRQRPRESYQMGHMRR
KLK7 zymogen act: proKLK7 (human) activation, primary screen; P49862; activation, % at 7 µM; purified proKLK7, EDANS-DABCYL substrate fluorescence; 100% is mature enzyme control, 0% vehicle; 370,000 tested, 0.9% active;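 active = activation above the mean of all tested compounds plus 3 SD, computed per campaign excluding outliers beyond control limits, cut at about 13% in these data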
rCAG bind conf: r(CAG) RNA repeat binding, confirmation | shares compounds with rCAG binder | TO-PRO-1 dye displacement fluorescence | inhibition, % at 3 µM | 4,300 tested, 70% active;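 active = inhibition above a per-plate cutoff, the mean inhibition of sample wells plus 3 SD, cut at about 35% in these data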;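 also: loss of TO-PRO-1 fluorescence as compound displaces dye from 1x1 AA loop RNA; 0% = DMSO only wells and 100% = 100 µM mitoxantrone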
DNA CAG counter: DNA CAG dye complex inhibition counter-screen; shares compounds with rCAG binder; d(CAG) DNA oligo TO-PRO-1 dye displacement, fluorescence; inhibition, % at 3 µM; 4,300 tested, 94% active; AID 652068;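 active = inhibition above its plate's cutoff, the mean test-well inhibition plus 3 SD, cut at about 4.8% in these data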;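 also: 0% = DNA dye mix with DMSO and 100% = 100 µM mitoxantrone; hits displace the dye from DNA and so lower well fluorescence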
* hit, by the source's call; ? = inconclusive; / = no result shown; ! = not active in a repeat.

SMILES	MPTP inh	ADAM17 inh	rCAG binder	DSG3 Ab inh	ADAM10 inh	KLK7 zymogen act	rCAG bind conf	DNA CAG counter
Nc1nc2cc(Cl)c(Br)cc2o1	-1	0	0	109	-1	0	/	/
O=S(=O)(Nc1cccc(S(=O)(=O)N2CCCC2)c1)c1ccc(Cl)cc1	1	-2	36*	?	0	0	18	6.5*
COc1ccc(OC)c(/C=C2\Oc3cc(OCC(=O)N4CCC(C(=O)O)CC4)ccc3C2=O)c1	-2	1	38*	99	-5	0	42*	8.6*
Cc1ccc(-c2[nH]nc(N)c2N=Nc2cccc(Cl)c2C)cc1	18	4	42*	105	7	0	23	12*
C=CCN1C(=O)c2n[nH]c(COC)c2C1c1cccc(C(F)(F)F)c1 (centres undefined)	/	0	0	/	1	0	/	/
O=C(CSc1n[nH]c(=O)[nH]c1=O)Nc1ccc2c(c1)C(=O)c1ccccc1C2=O	1	-1	40*	91	1	0	43*	17*
O=C(O)c1ccc(-n2cccc2/C=C2/NC(=O)N(c3cccc(Cl)c3)C2=O)cc1	1	2	39*	88	0	-1	31	8.8*
O=C(Nc1ccccn1)C1CCN(C(=O)c2ccc(Cl)cc2)CC1	-1	-3	1	104	-1	0	/	/
O=C(O)c1ccc(-c2cccc([N+](=O)[O-])c2)o1	2	-2	0	96	-1	1	/	/
CCN1CCN(Cc2ccc(NC(=O)c3cc(NC(=O)C4=NN(c5ccccc5)C(=O)C4)cc(OC)c3)cc2C(F)(F)F)CC1	0	5	38*!	107	9	0	33	20*
Cc1ccc(/C(O)=C/C(=O)C(=O)NNC(=O)C(O)(c2ccccc2)c2ccccc2)cc1	-5	2	46*	103	6	-1	29	13*
CC(=O)Nc1ccc(S(=O)(=O)Nc2nc3ccccc3nc2Nc2ccc(N)cc2)cc1	2	-19	42*	90	-41	0	32	11*
COc1ccc(/C=N/NC(=O)c2ccccc2O)cc1Cn1cc([N+](=O)[O-])cn1	1	-6	4	87	1	0	/	/
CCC(C)NC(=O)c1ccc2nc(Cc3ccc(OC)cc3)oc2c1 (centres undefined)	0	-5	-1	117	-6	0	/	/
COc1ccc(N2CCN(C(=O)COC(=O)CCc3ccccc3OC)CC2)cc1	-2	-2	-8	101	4	-1	/	/
COc1ccccc1/C=C1/SC(=O)N(CCC(=O)Nc2ccc(S(=O)(=O)Nc3nccs3)cc2)C1=O	-3	3	79*	100	7	0	80*	46*
c1ccc2c(C(c3nnnn3-c3ccc4c(c3)OCCO4)N3CCCCC3)ccnc2c1 (centres undefined)	0	3	3	/	5	0	/	/
COc1cc(NS(=O)(=O)c2ccc(NC(=O)COc3ccccc3C)cc2)nc(OC)n1	-1	0	45*	105	1	0	32	13*
C[C@]12Cc3ccccc3C1CC1=N[C@@H](C3CCCCC3)O[C@@]13C[C@@H]2C(=O)N3C1CCN(Cc2ccccc2)CC1 (some centres undefined)	/	-1	3	/	-3	0	/	/
Nn1c(SCc2c(Cl)cccc2Cl)nnc1-c1n[nH]c2c1CCC2	/	-4	1	/	-3	-1	/	/
O=S(=O)(Nc1ncccn1)c1ccc(NC(=S)N2CCN(c3cccc(C(F)(F)F)c3)CC2)cc1	0	-2	50*	107	2	-1	59*	16*
O=S(=O)(Nc1nc2ccccc2nc1Cl)c1ccccc1C(F)(F)F	1	-7	9	112	-21	0	/	/
Cc1ccccc1N/N=C/c1sc(=O)n(Cc2cccc(C(=O)O)c2)c1Cl	4	-2	69*	101	-5	0	78*	40*
O=C(/C=C/c1cccs1)c1ccc([N+](=O)[O-])cc1	4	-4	2	85	-5	0	/	/
C=CC[C@@H](CC(=O)N[C@@H](CO)Cc1ccccc1)C(=O)N[C@H](COC(=O)[C@@H](CC=C)Cc1ccc(F)cc1)C(C)(C)C	1	6	-6	98	13	0	/	/
SMILES	MPTP inh	ADAM17 inh	rCAG binder	DSG3 Ab inh	ADAM10 inh	KLK7 zymogen act	rCAG bind conf	DNA CAG counter
CC1(C(=O)NS(=O)(=O)c2cccc(OC(F)F)c2)CCN1C(=O)CC(c1ccccc1)c1ccccc1 (centres undefined)	1	-1	52*	/	-3	0	46*	14*
O=C(Nc1c(C(=O)Nc2cccc3ccccc23)cnn1-c1ccccc1)c1ccco1	0	-1	64*	106	8	0	49*	16*
CCN(c1ccccc1)S(=O)(=O)c1ccc(C(=O)Nc2nnc(C3CC3)o2)cc1	0	6	24	94	7	-1	/	/
COc1ccc(-n2nc(C(=O)NCC(=O)NCCC3=CCCCC3)c3ccccc3c2=O)cc1OC	0	-2	36*	/	-8	-2	5	7.3*
COc1ccccc1NS(=O)(=O)c1cc(NC(=O)c2sc3cc(Cl)ccc3c2Cl)ccc1C	5	4	6	98	11	1	/	/
C[C@H](CO)N1C[C@H](C)[C@H](CN(C)Cc2cccc(F)c2)Oc2ncc(C3=CCCC3)cc2C1=O	/	-4	3	/	-22	1	/	/
CC[C@H](C)[C@@H](C(=O)NCCCCCCCCCCC(=O)N1CCNCC1)n1cc(CCCCN=C(N)N)nn1	2	-4	-2	106	-7	0	/	/
O=C(O)c1ccccc1NS(=O)(=O)c1ccc(NN=Cc2cccc(Cl)c2)c([N+](=O)[O-])c1	40	2	59*	/	-1	-1	90*	68*
COc1cc(C(O)c2nc(-c3cc(F)cc(F)c3)cs2)ccc1F (centres undefined)	4	8	3	/	18	0	/	/
COc1ccc(-c2oc3ccc(-c4ccc5c(c4)OCO5)cc3c2C#CC2(O)CCCCC2)cc1	0	-79	13	92	-253	-8	/	/
COc1ccc(NC(=O)Nc2nc(C(N)Cc3ccc(C(F)(F)F)cc3)cs2)cc1 (centres undefined)	5	4	37*	/	6	0	17	2
O=C(Nc1ccc(F)cc1)OCc1cn(Cc2ccc(F)c(F)c2)nn1	/	2	1	/	6	0	/	/
